Assay outcomes: PubChem BioAssay, National Center for Advancing Translational Sciences (NCATS)
TDP1 cell noCPT: qHTS for Inhibitors of human tyrosyl-DNA phosphodiesterase 1 (TDP1): qHTS in cells in absence of CPT | AID 686978, 2013 | DT40 Tdp1-/- hTDP1 cells, no CPT, ATP luminescence, 48 h | 15% of 420,000 active | Potency, µM (highest dose often 46.2 µM), for inactives: at the top dose activity change, negative = growth inhibition, usual class: inhibitors; also: potency is read from the fitted curve at half-maximal effect; % is scaled to controls: 0 for no effect and ±100 for the full control effect; nearly all actives have a fitted effect of over 55% in size
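Growth of hTDP1-complemented DT40 Tdp1-knockout cells is measured by ATP luminescence after at least 48 hr compound exposure at 37 °C, with DMSO substituting for the 20 nM CPT used in the parallel screen.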
IL1B secr inh: qHTS for Inhibitors of Inflammasome Signaling: IL-1-beta AlphaLISA Primary Screen | AID 743279, 2014 | THP-1 LPS/ATP IL-1B secretion, AlphaLISA, 16 h; active compounds read low | activity change, % at 57.5 µM | 4.7% of 360,000 active; in the data active = activity change below about -50%; inconclusive = mostly about -30% to -49%; also: % is scaled to controls: 0 for no effect and ±100 for the full control effect
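Secreted IL-1B measured by AlphaLISA bead assay after 16 h compound exposure of THP-1 cells; compounds (final up to 57.5 uM) added 1 h before LPS (250 ng/mL) and ATP (1.25 mM) stimulation; lower signal means less secretion.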
BCR signal inh: qHTS Assay to Find Inhibitors of Chronic Active B-Cell Receptor Signaling | 0.05% of 340,000 active | ABC-DLBCL IkBa-CBG/CBR reporter, luminescence ratio, 4 h | Potency, µM (top dose mostly 46.1 µM), for inactives: at the top dose activity change, negative = inhibition, actives largely listed as inhibitors | AID 493014, 2011; active = well fitted inhibition curve with a large enough effect in the signal ratio, with a control signal flat, not every such curve was filed as active; inconclusive = small, poorly fitted or top-dose-only effect, or effect the other way, or a change in a side signal; the % refers to the signal ratio;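 also: potency is read from the fitted curve at half-maximal effect; plate controls were basal doxycycline-induced cells for no effect and cells given 10 µM MG132 for full effect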
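TMD8 ABC-DLBCL cells carrying doxycycline-inducible green luciferase fused to IkappaBalpha plus unfused red luciferase were exposed to compounds (up to 46 uM) for 4 hrs at 37C. Activity came from the overlap-corrected green/red luminescence ratio.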
SW480 rerep: A quantitative high throughput screen for small molecules that induce DNA re-replication in SW480 colon adenocarcinoma cells | Potency, µM (titrated, usually from 46.1 µM), for the others: top-dose re-replication activation, actives largely listed as activators | AID 624297, 2012 | SW480 DNA re-replication, Hoechst DNA content imaging, 48 h | 1.8% of 340,000 active; also: potency is read from the fitted curve at half-maximal effect; % of control where 0% means no effect; nearly all actives have a fitted effect of over 55% in size
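First, 250 cells per well were seeded. Next, compound or vehicle (23 nL) was pinned in, plates sat 48 hr at 37 C. Finally Hoechst was added for 40 min before fluorescence scanning.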
MCF10A rereplic: A quantitative high throughput screen for small molecules that induce DNA re-replication in MCF 10a normal breast cells; MCF 10A DNA re-replication, Hoechst nuclear intensity, 48 h; Potency, µM (highest dose often 46.1 µM), inactives show at the top dose activity, positive = re-replication, usual class: activators; 2.9% of 350,000 active; AID 624296, 2012; also: potency is read from the fitted curve at half-maximal effect; % of control where 0% means no effect; nearly all actives have a fitted effect of over 50% in size
TDP1 cell CPT: qHTS for Inhibitors of human tyrosyl-DNA phosphodiesterase 1 (TDP1): qHTS in cells in presence of CPT; chicken DT40 Tdp1-/-;hTDP1 cells + 20 nM CPT, ATP luminescence, 48 h; Potency, µM (series often up to 46.2 µM), for inactives: top-dose activity change, negative = growth inhibition, actives largely listed as inhibitors; 12% of 420,000 active; AID 686979, 2013; also: potency is read from the fitted curve at half-maximal effect; % is scaled to controls: 0 for no effect and ±100 for the full control effect; nearly all actives have a fitted effect of over 55% in size
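Cell growth measured by CellTiter-Glo luminescence after a minimum 48 h, 37 C compound exposure with 20 nM CPT in Tdp1-knockout DT40 cells stably expressing hTDP1, seeded 400/well; qHTS titration format.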
Starred values were filed as active, the others as inactive; i = inactive; ? = inconclusive; / = no result given; [ ] = remark or other dose. Compounds with a hit are over-represented: about 19% of the library has one in this group of screens. Unless noted, calls follow the shape of the dose curve; as a rule, active = well fitted curve in the direction sought with a large enough effect; inconclusive = small, poorly fitted or top-dose-only effect, or another doubt; inactive = no such curve, though single readings can be large; an effect the other way counts as inactive or inconclusive.

SMILES	TDP1 cell noCPT	IL1B secr inh	BCR signal inh	SW480 rerep	MCF10A rereplic	TDP1 cell CPT
CN(C(=O)c1ccc(Br)o1)C1(C)CCS(=O)(=O)C1 (configuration not stated)	7%	-7	-3%	29%	4%	-2%
COc1ccc(OC)c2c(/C=C/c3c(C)[nH]c4ccccc34)ccnc12	11µM*	/	/	/	/	10µM*
COC(=O)C[C@H]1C[C@H]2c3cc(NC(=O)NC4CCCC4)ccc3O[C@H]2[C@@H](CO)O1	-19%	3	/	/	/	-18%
Cc1ccc(C(=O)/C=C/c2ccccc2[N+](=O)[O-])cc1	18µM*	-57*	?	?	16µM*	?
COc1ccc(CNC(=O)COC(=O)[C@H](Cc2c[nH]c3ccccc23)NC(=O)c2cccs2)cc1	?	-93*	-13%	1%	?	?
COc1ccccc1NS(=O)(=O)c1cccc(NC(=O)Nc2cccc(Cl)c2)c1	21µM*	-65*	?	?	?	21µM*
CC1CCc2cc(F)ccc2N1C(=O)CCl (configuration not stated)	6.5µM*	-97*	?	?	?	5.8µM*
CCCNC(=O)Cn1nc(-c2ccc(C)c(C)c2)c2cnc3ccc(OC)cc3c21	8.2µM*	/	/	/	/	10µM*
S=c1[nH]nc(-c2cc3c(s2)-c2ccccc2CC3)o1	-16%	29	?	8.2µM*	?	?
Cc1cc(=O)n2nc(N3CCC(C(=O)NCCc4ccc(Cl)cc4)CC3)sc2n1	-13%	-26	-1%	-7%	0%	-22%
CC(=O)Nc1ccc(-c2ccnc3c2CC(C)(C(=O)NC(C)C)O3)cc1 (configuration not stated)	-21%	7	/	/	/	-11%
CC(C)OCCCNC(=O)CN1C(=O)COc2ccc(S(=O)(=O)N3CCOCC3)cc21	-13%	/	/	/	/	8%
Brc1ccc(C2Nc3cccc4cccc(c34)N2)s1	?	-6	-6%	-5%	0%	21µM*
C=C1C(=O)OCC2C(C(=O)O)=CC3C(C)C(C)=CC123 (configuration not stated)	18µM*	-70*	/	/	/	18µM*
CCO[C@H]1OC(C(=O)N2CCN(C)CC2)=C[C@@H](c2coc3ccccc3c2=O)[C@@H]1CCCO	0%	-1	-10%	-11%	-5%	2%
COc1cc(Cl)ccc1OCc1cc(C(=O)NCCCN2CCCC2=O)no1	10%	4	-11%	-6%	-4%	?
Cc1ccc2oc3c(c(=O)c2c1)C(c1cccc(O)c1)N(c1ccccn1)C3=O (configuration not stated)	?	/	5%	-2%	-4%	?
Cc1ccc(OCc2nc(-c3ccc(C(=O)N4CCN(c5ccccc5F)CC4)cc3)oc2C)cc1	-4%	/	/	/	/	-1%
CC1CCCCN1C(=O)c1ccc(C(=O)c2ccccc2)cc1 (configuration not stated)	15µM*	6	4%	-13%	6%	?
CC[C@H]1C(Nc2ccccc2)C[C@@H]2CCN3C(=O)CC[C@H]1[C@H]23 (some centres not stated)	?	21	/	?	-28%	-17%
C=C1C(=O)[C@]23C[C@H]1CC[C@H]2[C@]1(C)[C@@H](O)CC[C@@](C)(C(=O)O)[C@H]1C[C@@H]3O	2.9µM*	-75*	/	/	/	2.3µM*
CCn1ncc(Br)c1C(=O)Nc1c(C)nn(Cc2c(F)c(F)c(F)c(F)c2F)c1C	?	i	0%	?	-2%	16µM*
CCCc1nc2ccc(C)cn2c1Cc1ccccc1	?	33	/	/	/	?
O=C(NCc1ccccc1)c1cc(C2CCCN(C(=O)C3CC3)C2)on1 (configuration not stated)	-10%	2	/	/	/	0%
COC(=O)c1ccc(-n2nnc(-c3nc(-c4ccc5c(c4)OCO5)no3)c2C)cc1	2%	/	/	/	/	-30%
SMILES	TDP1 cell noCPT	IL1B secr inh	BCR signal inh	SW480 rerep	MCF10A rereplic	TDP1 cell CPT
NS(=O)(=O)c1cc2c(cc1Cl)NC(c1ccccc1OCC(=O)O)NS2(=O)=O (configuration not stated)	?	8	-17%	9%	1%	-2%
COc1ccccc1NC(=O)CSc1nc2n[nH]c(C)c2c(=N)n1-c1ccccc1Cl	26µM*	-8	?	25%	?	23µM*
CCn1c(CCNC(=O)c2ccc(OC)cc2)nnc1SCc1ccc(Cl)cc1Cl	?	-26	-7%	?	0%	?
O=C(NCCO)C(=O)Nc1cc2c3c(c1)CCC(=O)N3CCC2	-11%	-3	-14%	-4%	-1%	14%
NCCC1CCCC(CCN)N1 (configuration not stated)	-2%	12	-12%	-16%	6%	-7%
CC(CCc1ccccc1)NC(=O)C1CCN(S(=O)(=O)N2CCCCC2)CC1 (configuration not stated)	?	-56*	-3%	3%	-1%	?
Cc1oc(-c2ccccc2NC(=O)c2ccccn2)nc1CNC(=O)c1ccc(Oc2ccccc2)o1	-23%	/	/	/	/	1%[9.04 µM]
CCn1c(SCC(=O)Nc2cc(C(C)(C)C)nn2-c2ccccc2)nnc1-c1cccs1	?	-83*	1%	?	-4%	-29%
Cc1ccc(S(=O)(=O)N2CCCC2C(=O)OCc2ccccc2)cc1 (configuration not stated)	-24%	12	2%	1%	0%	-19%
COc1ccc(CN(C(=O)c2snc(C(N)=O)c2N)C(C(=O)NC2CCCC2)c2ccc(OC)c(OC)c2)cc1 (configuration not stated)	?	-21	2%	?	18%	?
COc1ccc(OCc2nnc(SC(C)C(=O)Nc3ccc(N4CCOCC4)cc3)n2C)cc1 (configuration not stated)	-5%	0	/	-6%	0%	-11%
